Here are results for two sequences from PMC7862700, “An all-to-all approach to the identification of sequence-specific readers for epigenetic DNA modifications on cytosine”.

Common to all, as to test: DAPPL (digital affinity profiling via proximity ligation, sequencing); 10 mM Tris-HCl pH 7.5, 50 mM NaCl, 1 mM DTT, 4% glycerol, room temperature, 30 min; GST-TFs on glutathione beads, 16-mer random dsDNA library, 0.1% formaldehyde crosslink after washing; high values mean tight binding
What all share (conditions): protein: recombinant; tags: N-terminal GST; dsDNA, one strand shown

Assay [1] addresses T1, FLI1 (Homo sapiens, UniProt Q01543 1-452).
T1 sequence: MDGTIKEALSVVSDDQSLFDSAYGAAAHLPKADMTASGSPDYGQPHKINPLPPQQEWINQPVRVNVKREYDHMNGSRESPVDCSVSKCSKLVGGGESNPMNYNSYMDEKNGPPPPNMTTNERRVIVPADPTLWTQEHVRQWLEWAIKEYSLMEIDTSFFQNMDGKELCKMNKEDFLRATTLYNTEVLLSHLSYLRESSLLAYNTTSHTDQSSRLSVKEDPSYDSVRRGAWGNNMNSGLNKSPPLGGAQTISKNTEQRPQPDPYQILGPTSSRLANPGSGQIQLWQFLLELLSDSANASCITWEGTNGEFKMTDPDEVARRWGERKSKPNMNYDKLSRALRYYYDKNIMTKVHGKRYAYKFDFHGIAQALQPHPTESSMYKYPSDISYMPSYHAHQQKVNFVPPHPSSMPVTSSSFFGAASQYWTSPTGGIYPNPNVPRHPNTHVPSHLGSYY
The gist of the method:
(§1)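 GST fusions of human transcription factors were expressed in yeast and captured with glutathione beads. Once given DNA barcodes and pooled alongside a tag-only sample, they were incubated for 30 min at room temperature with 200 nmole of a random double-stranded 16-mer DNA library in Tris/NaCl/DTT/glycerol buffer, then washed, crosslinked (0.1% formaldehyde), proximity-ligated, PCR-amplified and sequenced on an Illumina NextSeq500. The binding signal of each hexamer is its read frequency for a factor divided by its frequency for the tag-only sample.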

The target of assay [2] is T2, ELK1 (Homo sapiens, UniProt P19419 1-428).
T2 sequence: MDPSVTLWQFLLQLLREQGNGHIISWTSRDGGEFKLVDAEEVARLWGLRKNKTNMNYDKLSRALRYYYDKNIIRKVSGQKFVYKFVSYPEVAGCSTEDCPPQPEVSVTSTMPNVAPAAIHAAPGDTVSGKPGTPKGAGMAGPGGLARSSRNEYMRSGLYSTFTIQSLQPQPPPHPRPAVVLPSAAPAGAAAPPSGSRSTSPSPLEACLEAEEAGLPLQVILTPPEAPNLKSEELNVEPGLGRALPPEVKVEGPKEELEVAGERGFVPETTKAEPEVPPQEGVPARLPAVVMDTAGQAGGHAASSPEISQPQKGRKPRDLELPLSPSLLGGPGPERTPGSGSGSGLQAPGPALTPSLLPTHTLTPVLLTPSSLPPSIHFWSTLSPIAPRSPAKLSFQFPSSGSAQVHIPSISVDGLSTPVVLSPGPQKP
The gist of the method:
as §1

For assay [3], the target named is T3, GABPA (Homo sapiens, UniProt Q06546 1-454).
T3 sequence: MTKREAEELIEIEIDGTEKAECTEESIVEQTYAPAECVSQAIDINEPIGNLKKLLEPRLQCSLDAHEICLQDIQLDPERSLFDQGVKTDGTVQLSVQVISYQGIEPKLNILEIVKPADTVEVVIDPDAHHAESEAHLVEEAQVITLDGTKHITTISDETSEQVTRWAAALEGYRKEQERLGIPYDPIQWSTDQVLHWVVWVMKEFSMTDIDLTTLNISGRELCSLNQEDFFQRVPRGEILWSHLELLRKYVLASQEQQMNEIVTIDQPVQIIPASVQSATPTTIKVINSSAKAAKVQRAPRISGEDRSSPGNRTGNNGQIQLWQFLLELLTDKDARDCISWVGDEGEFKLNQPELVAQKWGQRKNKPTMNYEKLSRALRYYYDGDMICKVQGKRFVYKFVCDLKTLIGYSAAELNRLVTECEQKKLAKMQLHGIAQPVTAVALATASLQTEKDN
Put shortly: as §1

The target of assay [4] is T4, ERG (Homo sapiens, UniProt P11308 1-479).
T4 sequence: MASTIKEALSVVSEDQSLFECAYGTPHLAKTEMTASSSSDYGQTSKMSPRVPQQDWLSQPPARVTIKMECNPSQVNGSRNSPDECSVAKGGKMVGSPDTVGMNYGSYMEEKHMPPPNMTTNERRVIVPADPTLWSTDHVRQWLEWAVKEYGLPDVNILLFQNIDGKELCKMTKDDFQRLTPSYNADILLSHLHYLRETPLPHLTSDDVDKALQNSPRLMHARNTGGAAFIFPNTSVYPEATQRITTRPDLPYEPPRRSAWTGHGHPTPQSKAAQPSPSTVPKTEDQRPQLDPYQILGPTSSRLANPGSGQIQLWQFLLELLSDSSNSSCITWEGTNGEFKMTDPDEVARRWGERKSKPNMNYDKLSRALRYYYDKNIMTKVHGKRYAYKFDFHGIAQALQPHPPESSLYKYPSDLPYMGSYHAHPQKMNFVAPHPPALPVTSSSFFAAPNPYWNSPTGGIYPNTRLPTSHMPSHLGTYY
The gist of the method:
as §1

Assay [5] deals with ELF1 (Homo sapiens, UniProt P32519 1-619). Put shortly:
as §1

Assay [6] deals with T5, EHF (Homo sapiens, UniProt Q9NZC4 1-300).
T5 sequence: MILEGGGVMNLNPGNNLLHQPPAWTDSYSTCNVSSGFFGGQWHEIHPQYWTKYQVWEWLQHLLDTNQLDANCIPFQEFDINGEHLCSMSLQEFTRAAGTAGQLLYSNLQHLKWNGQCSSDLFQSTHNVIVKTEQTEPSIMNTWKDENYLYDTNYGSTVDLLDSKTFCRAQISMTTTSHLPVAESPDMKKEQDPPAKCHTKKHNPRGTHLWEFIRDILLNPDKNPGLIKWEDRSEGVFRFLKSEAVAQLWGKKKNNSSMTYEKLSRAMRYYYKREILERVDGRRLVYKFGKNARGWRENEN
The gist of the method: as §1

Assay [7] addresses SPI1 (Homo sapiens, UniProt P17947 1-270). The gist of the method: as §1
For assay [8], the target named is SPIB (Homo sapiens, UniProt Q01892 1-262). Put shortly:
as §1

Assay [9] addresses T6, ELK3 (Homo sapiens, UniProt P41970 1-407).
T6 sequence: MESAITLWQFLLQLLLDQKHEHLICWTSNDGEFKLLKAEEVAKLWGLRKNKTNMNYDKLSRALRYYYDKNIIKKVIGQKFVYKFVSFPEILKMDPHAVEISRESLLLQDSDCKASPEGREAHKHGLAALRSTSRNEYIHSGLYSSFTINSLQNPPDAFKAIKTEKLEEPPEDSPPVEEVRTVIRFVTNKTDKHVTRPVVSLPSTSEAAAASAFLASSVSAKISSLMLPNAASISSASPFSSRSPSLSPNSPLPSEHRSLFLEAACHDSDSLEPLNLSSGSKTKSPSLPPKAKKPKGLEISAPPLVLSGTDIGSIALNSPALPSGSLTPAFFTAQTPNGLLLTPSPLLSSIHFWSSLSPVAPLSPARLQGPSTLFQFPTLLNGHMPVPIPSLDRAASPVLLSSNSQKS
Put shortly:
as §1

For assay [10], the target named is T7, FEV (Homo sapiens, UniProt Q99581 1-238).
T7 sequence: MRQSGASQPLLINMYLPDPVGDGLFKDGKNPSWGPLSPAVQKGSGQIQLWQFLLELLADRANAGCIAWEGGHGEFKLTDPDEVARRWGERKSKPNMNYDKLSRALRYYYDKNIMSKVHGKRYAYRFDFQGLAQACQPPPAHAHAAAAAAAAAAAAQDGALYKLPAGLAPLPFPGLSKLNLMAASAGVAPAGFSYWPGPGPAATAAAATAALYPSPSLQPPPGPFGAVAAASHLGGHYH
The gist of the method: as §1

The target of assay [11] is ETV5 (Homo sapiens, UniProt P41161 1-510). Put shortly:
as §1

Assay [12] has as its target T8, SPIC (Homo sapiens, UniProt Q8N5J4 1-248).
T8 sequence: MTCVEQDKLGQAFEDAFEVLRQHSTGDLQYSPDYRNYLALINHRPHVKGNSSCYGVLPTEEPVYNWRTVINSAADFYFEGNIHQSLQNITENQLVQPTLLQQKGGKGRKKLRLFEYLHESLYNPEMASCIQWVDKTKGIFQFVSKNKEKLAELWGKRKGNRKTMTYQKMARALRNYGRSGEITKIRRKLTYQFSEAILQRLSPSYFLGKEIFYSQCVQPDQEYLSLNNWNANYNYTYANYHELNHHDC
The gist of the method:
as §1

Assay [13] deals with ELF4 (Homo sapiens, UniProt Q99607 1-663). The gist of the method: as §1
Assay [14] addresses T9, ELK4 (Homo sapiens, UniProt P28324-2 1-405).
T9 sequence: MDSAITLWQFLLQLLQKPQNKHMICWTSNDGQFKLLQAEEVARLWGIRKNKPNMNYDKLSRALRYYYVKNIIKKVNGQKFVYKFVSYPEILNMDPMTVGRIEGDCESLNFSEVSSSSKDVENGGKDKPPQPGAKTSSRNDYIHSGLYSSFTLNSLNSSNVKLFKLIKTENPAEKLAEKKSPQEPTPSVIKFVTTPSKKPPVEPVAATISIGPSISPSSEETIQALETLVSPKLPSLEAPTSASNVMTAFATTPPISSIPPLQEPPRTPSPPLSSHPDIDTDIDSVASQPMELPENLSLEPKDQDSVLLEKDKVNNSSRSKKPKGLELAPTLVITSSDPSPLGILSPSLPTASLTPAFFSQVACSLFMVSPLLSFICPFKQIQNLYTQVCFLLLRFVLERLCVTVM
The gist of the method: as §1

Assay [15] addresses T10, ETV2 (Homo sapiens, UniProt O00321 1-342).
T10 sequence: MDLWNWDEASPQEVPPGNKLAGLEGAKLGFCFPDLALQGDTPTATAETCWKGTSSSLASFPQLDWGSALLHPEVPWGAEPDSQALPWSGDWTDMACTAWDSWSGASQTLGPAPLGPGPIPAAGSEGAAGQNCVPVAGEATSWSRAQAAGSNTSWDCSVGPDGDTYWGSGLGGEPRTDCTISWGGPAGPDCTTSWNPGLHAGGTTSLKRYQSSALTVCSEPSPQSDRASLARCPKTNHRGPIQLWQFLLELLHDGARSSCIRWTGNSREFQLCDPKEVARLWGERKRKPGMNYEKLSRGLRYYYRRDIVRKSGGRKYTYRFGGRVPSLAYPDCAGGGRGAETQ
The gist of the method:
as §1

The target of assay [16] is T11, ELF3 (Homo sapiens, UniProt P78545 1-371).
T11 sequence: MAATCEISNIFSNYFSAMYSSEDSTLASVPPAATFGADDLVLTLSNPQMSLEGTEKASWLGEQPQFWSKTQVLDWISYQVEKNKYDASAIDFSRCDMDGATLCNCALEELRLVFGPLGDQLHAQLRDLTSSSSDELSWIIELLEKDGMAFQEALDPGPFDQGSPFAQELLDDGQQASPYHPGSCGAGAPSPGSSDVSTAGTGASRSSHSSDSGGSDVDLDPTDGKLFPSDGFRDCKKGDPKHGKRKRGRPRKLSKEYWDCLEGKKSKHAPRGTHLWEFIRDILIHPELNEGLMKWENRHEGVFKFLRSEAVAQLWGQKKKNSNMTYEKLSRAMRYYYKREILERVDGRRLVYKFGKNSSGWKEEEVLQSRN
Put shortly: as §1

Assay [17] concerns the target ETV1 (Homo sapiens, UniProt P50549 1-477). Put shortly: as §1

Sequence of ETV5 (P41161 whole entry): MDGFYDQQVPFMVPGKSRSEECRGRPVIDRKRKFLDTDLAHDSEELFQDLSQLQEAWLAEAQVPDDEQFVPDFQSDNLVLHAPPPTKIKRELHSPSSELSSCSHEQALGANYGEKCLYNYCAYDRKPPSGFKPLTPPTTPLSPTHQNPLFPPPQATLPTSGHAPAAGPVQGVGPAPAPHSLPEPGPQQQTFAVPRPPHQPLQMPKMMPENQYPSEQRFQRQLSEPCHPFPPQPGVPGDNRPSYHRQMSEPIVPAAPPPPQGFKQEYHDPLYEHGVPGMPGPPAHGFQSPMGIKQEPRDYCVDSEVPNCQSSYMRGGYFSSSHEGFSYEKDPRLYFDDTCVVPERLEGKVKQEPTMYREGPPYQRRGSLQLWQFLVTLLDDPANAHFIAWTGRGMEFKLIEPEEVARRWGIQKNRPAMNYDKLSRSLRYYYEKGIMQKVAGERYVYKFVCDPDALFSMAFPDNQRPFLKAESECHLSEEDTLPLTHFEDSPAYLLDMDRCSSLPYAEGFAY
Sequence of ETV1 (P50549 whole entry): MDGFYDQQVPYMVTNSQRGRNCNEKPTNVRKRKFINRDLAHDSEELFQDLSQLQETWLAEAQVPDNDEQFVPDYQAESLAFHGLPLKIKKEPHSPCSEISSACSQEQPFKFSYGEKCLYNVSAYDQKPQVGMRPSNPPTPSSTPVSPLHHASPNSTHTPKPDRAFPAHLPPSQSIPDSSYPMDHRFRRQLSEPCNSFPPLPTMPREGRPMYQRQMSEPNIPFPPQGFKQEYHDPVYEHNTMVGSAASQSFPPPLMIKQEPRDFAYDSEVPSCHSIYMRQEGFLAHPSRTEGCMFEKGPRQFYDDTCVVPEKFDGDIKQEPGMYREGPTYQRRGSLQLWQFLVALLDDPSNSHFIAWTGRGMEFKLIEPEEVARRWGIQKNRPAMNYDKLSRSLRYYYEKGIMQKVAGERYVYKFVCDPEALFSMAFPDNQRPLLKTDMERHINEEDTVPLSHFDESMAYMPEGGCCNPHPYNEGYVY
Sequence of SPIB (Q01892 whole entry): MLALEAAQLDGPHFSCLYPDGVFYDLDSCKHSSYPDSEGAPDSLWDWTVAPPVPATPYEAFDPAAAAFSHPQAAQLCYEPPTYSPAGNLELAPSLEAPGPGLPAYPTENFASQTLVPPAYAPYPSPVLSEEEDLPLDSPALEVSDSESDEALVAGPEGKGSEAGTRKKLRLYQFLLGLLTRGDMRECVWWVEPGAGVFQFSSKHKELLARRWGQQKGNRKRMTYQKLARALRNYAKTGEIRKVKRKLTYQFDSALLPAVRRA
Sequence of ELF4 (Q99607 whole entry): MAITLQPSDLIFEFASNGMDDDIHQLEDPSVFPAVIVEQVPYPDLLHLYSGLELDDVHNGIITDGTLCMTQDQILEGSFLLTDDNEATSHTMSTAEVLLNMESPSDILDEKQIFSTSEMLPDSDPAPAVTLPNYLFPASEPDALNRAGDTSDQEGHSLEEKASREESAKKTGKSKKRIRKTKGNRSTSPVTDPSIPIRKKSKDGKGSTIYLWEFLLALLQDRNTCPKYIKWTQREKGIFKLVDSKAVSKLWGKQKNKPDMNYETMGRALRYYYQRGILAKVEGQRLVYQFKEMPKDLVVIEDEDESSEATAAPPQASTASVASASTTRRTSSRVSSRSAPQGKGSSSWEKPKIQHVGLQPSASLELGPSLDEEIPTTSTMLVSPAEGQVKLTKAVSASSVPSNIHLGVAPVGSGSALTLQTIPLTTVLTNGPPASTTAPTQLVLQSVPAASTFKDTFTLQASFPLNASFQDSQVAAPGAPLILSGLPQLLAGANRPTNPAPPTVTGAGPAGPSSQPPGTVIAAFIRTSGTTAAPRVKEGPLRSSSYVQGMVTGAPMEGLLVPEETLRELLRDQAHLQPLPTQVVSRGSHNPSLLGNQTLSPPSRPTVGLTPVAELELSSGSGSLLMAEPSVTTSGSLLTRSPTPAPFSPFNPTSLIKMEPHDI
Sequence of ELF1 (P32519 whole entry): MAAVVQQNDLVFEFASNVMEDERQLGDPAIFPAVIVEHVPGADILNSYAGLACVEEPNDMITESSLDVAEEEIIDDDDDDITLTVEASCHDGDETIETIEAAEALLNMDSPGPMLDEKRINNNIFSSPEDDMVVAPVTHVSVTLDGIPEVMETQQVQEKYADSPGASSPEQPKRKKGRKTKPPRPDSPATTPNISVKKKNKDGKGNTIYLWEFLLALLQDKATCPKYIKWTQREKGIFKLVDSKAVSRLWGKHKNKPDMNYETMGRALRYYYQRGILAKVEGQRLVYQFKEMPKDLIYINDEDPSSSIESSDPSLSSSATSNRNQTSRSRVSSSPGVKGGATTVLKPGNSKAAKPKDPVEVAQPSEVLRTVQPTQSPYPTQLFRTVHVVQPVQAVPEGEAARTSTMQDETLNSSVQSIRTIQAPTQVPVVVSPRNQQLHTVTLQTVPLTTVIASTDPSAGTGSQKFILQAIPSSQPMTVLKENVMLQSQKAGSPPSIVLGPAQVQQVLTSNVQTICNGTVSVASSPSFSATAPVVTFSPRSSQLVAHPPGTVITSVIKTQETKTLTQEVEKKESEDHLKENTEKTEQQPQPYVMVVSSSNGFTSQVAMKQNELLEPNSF

As for GTCCCC, the binding signal in assay [1] is 1.14 fold enrichment (6-mer frequency, TF over GST control); in assay [2], 1.29 fold enrichment (6-mer frequency, TF over GST control); in assay [3] it was 1.19 fold enrichment (6-mer frequency, TF over GST control); in assay [4], 1.23 fold enrichment (6-mer frequency, TF over GST control); in [5] it was 1.19 fold enrichment (6-mer frequency, TF over GST control); in assay [6], 1.28 fold enrichment (6-mer frequency, TF over GST control). In addition, the binding signal in assay [7] is 1.23 fold enrichment (6-mer frequency, TF over GST control); in assay [8] it was 1.24 fold enrichment (6-mer frequency, TF over GST control); in assay [9], 1.29 fold enrichment (6-mer frequency, TF over GST control); in assay [10], 1.18 fold enrichment (6-mer frequency, TF over GST control); in assay [11], 1.27 fold enrichment (6-mer frequency, TF over GST control); in [12], 1.26 fold enrichment (6-mer frequency, TF over GST control). Further, the binding signal in assay [13] was 1.2 fold enrichment (6-mer frequency, TF over GST control); in assay [14] it was 1.26 fold enrichment (6-mer frequency, TF over GST control); in assay [15], 1.22 fold enrichment (6-mer frequency, TF over GST control); in [16], 1.38 fold enrichment (6-mer frequency, TF over GST control); in [17], 1.29 fold enrichment (6-mer frequency, TF over GST control).
On to AACACC, for which the binding signal in assay [1] is 1.19 fold enrichment (6-mer frequency, TF over GST control); in assay [2], 1.18 fold enrichment (6-mer frequency, TF over GST control); in [3] it was 1.11 fold enrichment (6-mer frequency, TF over GST control); in assay [4] it was 1.15 fold enrichment (6-mer frequency, TF over GST control); in assay [5] it was 1.11 fold enrichment (6-mer frequency, TF over GST control); in [6], 1.12 fold enrichment (6-mer frequency, TF over GST control). Also, the binding signal in assay [7] was 1.04 fold enrichment (6-mer frequency, TF over GST control); in assay [8], 1.16 fold enrichment (6-mer frequency, TF over GST control); in assay [10], 1.15 fold enrichment (6-mer frequency, TF over GST control); in assay [11] it was 1.04 fold enrichment (6-mer frequency, TF over GST control); in assay [12], 1.02 fold enrichment (6-mer frequency, TF over GST control); in assay [13], 1.14 fold enrichment (6-mer frequency, TF over GST control). Further, the binding signal in assay [14] is 1.13 fold enrichment (6-mer frequency, TF over GST control); in assay [15] it was 1.15 fold enrichment (6-mer frequency, TF over GST control); in assay [16], 1.09 fold enrichment (6-mer frequency, TF over GST control); in assay [17], 1.13 fold enrichment (6-mer frequency, TF over GST control).
